Experimental data taken from the supplement of paper PMC7156485.
± gives the standard deviation of the averaged measurements.

Columns and labels:
Details in all cases: concentration: 10 µM; 24 h
HCC1569 [1] = test: cell number relative to DMSO (% of DMSO); higher = more cells (less growth inhibition / toxicity)
Summary of the method: (§1)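 HCC1569 and TDF cells were seeded at 800 per well in 384-well plates in RPMI with 10% FBS and treated with compounds at 10 µM for 24 h at 37 °C, in triplicate. After fixation in 3.7% formaldehyde, cells were stained with a rabbit anti-H1.0 antibody, an AlexaFluor 647 secondary and DAPI, and six fields per well were imaged at ×10. H1.0 nuclear intensity or cell number is given as percent of the plate control, using the median of replicates, with HCC1569 values smoothed for positional effects.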

TDF [2] = test: as above
Summary of the method: as §1

TDF [3] = test: H1.0 immunofluorescence intensity relative to DMSO (% of DMSO); higher = stronger H1.0 induction, active = 120 or more
Summary of the method: as §1

HCC1569 [4] = test: H1.0 immunofluorescence intensity relative to DMSO (% of DMSO); higher = stronger H1.0 induction, active = 140 or more
Summary of the method: as §1
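Wherever H1.0 immunofluorescence intensity relative to DMSO is given: TDF is a line of transformed human dermal fibroblasts of mesenchymal origin.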
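Wherever cell number relative to DMSO is given: TDF denotes transformed human dermal fibroblasts of mesenchymal origin.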

Row | SMILES | cell number (HCC1569 [1]) | cell number (TDF [2]) | H1.0 immunofluorescence intensity (TDF [3]) | H1.0 immunofluorescence intensity (HCC1569 [4])
1 | Br.Br.N=C(N)SCCN [2-(2-Aminoethyl)isothiourea dihydrobromide] | 99.2 | 85.8 | 96.9 (inactive) | 99.7 (inactive)
2 | CC(C)(C)c1onc(OCP(=O)(O)O)c1CC(N)C(=O)O (stereo not drawn) | 104 | 113 | 91.2 (inactive) | 95.1 (inactive)
3 | CCOC(=O)C(CCc1ccccc1)NC(C)C(=O)N1CCCC1C(=O)O (stereo not drawn) [Enalapril] | 104 | 106 | 98.8 (inactive) | 118 (inactive)
4 | CN(C)CCCn1cc(C2=C(c3c[nH]c4ccccc34)C(=O)NC2=O)c2ccccc21 [Bisindolylmaleimide I] | 85.8 | 80.3 | 111 (inactive) | 131 (inactive)
5 | CCn1cc(C(=O)O)c(=O)c2cc(F)c(N3CCNCC3)cc21 [Norfloxacin] | 100 | 108 | 105 (inactive) | 101 (inactive)
6 | CCn1c(=O)[nH]c2cc(Cl)c(Cl)cc21 | 99.9 | 94.4 | 99.5 (inactive) | 95.7 (inactive)
7 | CC1=C(C)C(=O)C(CCCCC#CCCCC#CCO)=C(C)C1=O [Docebenone] | 93.3 | 75.3 | 103 (inactive) | 110 (inactive)
8 | CC(C)NCC(O)c1ccc(O)c(O)c1.Cl (single isomer, unassigned; (-)) [(-)-Isoproterenol hydrochloride] | 104 | 107 | 89.5 (inactive) | 93.8 (inactive)
9 | CCS(=O)(=O)CCn1c([N+](=O)[O-])cnc1C [Tinidazole] | 107 | 104 | 102 (inactive) | 105 (inactive)
10 | CC(COc1ccc(C=Cc2ccccc2)cc1)[N+](C)(C)C.[I-] (stereo not drawn) | 95.6 | 84.6 | 107 (inactive) | 110 (inactive)
11 | CNC(=O)C1OC(n2cnc3c(N)ncnc32)C(O)C1O (stereo not drawn) [5'-N-Methyl carboxamidoadenosine] | 110 | 110 | 104 (inactive) | 98.9 (inactive)
12 | CCCCN(CCCC)CC(O)c1cc(Cl)cc2c1-c1ccc(Cl)cc1/C2=C/c1ccc(Cl)cc1 (stereo not drawn) | 103 | 108 | 90.7 (inactive) | 104 (inactive)
13 | CC12CCC(=O)C=C1CCC1C2C(O)CC2(C)C(C(=O)CO)CCC12 (stereo not drawn) [Corticosterone] | 101 ± 2.6 | 103.3 ± 0.6 | 92.8 (inactive) | 100 (inactive)
14 | N#CC(=C1Nc2ccccc2S1)c1ccnc(NCCc2cccnc2)n1 [JNK Inhibitor V] | 73.6 | 87.4 | 108 (inactive) | 123 (inactive)
15 | C[C@H]1CN(C[C@H](Cc2ccccc2)C(=O)NCC(=O)O)CC[C@@]1(C)c1cccc(O)c1 | 94.4 | 102 | 88.5 (inactive) | 107 (inactive)
16 | COC(=O)c1sccc1S(=O)(=O)Nc1ccc(Nc2ccccc2)cc1OC | 99.7 | 92.5 | 88.2 (inactive) | 112 (inactive)
17 | Cc1c(C(=O)O)c(O)cc2c1C(=O)c1c(O)c(C3OC(CO)C(O)C(O)C3O)c(O)c(O)c1C2=O (stereo not drawn) [Carminic acid] | 101 | 107 | 102 (inactive) | 99.8 (inactive)
18 | CCCCCC#CCC(O)C=CC=CC=CC(O)CCCC(=O)O (stereo not drawn) [14,15-Dehydroleukotriene B4] | 101 | 96.7 | 105 (inactive) | 101 (inactive)
19 | CCn1cc(C(=O)O)c(=O)c2cc(F)c(N3CCNC(C)C3)c(F)c21 (stereo not drawn) [Lomefloxacin] | 101 | 90.9 | 95.3 (inactive) | 100 (inactive)
20 | COC(=O)[C@H](Cc1ccc([N+](=O)[O-])cc1)NC(=O)c1cccc2ccccc12 [methyl (2S)-2-(1-naphthoylamino)-3-(4-nitrophenyl)propanoate] | 92.4 | 95 | 100 (inactive) | 101 (inactive)
21 | NC(=O)N1c2ccccc2CC(=O)c2ccccc21 [Oxcarbazepine] | 103 | 108 | 93.7 (inactive) | 110 (inactive)
22 | COc1cc2c(c(OC)c1OC)-c1c(cc(OC)c(OC)c1OC)C[C@](C)(O)[C@@H](C)C2 | 100 | 108 | 101 (inactive) | 100 (inactive)
23 | O=S1(=O)CCN(CN2CCS(=O)(=O)NC2)CN1 | 98.4 | 99.3 | 88.2 (inactive) | 94 (inactive)
24 | O=[N+]([O-])c1ccc(Nc2nc(N3CCOCC3)nc(N3CCOCC3)n2)cc1 | 96.5 | 99 | 95.8 (inactive) | 102 (inactive)
25 | CC(C)(C)c1nc2c3cc[nH]c(=O)c3c3cc(F)ccc3c2[nH]1 | 110 | 103 | 87 (inactive) | 101 (inactive)
26 | CCCCCCCCCCCCCCC[C@@H](O)[C@@H](N)CO [(2S,3R)-2-amino-1,3-octadecanediol] | 97.2 | 39.4 | 120 (active) | 96.2 (inactive)

Row | SMILES | cell number (HCC1569 [1]) | cell number (TDF [2]) | H1.0 immunofluorescence intensity (TDF [3]) | H1.0 immunofluorescence intensity (HCC1569 [4])
27 | CN1CCN(C2Cc3ccccc3Sc3ccc(Cl)cc32)CC1.O=C(O)C=CC(=O)O (stereo not drawn) | 82 | 104 | 105 (inactive) | 145 (active)
28 | CCc1cccc2c3c([nH]c12)C(CC)(CC(=O)O)OCC3 (stereo not drawn) [Etodolac] | 98.6 | 101 | 97 (inactive) | 105 (inactive)
29 | O=C(c1ccc(C(=O)N2CCC(N3CCCC3)CC2)c(Nc2ccccc2)c1)N1CCC(N2CCCC2)CC1 | 99.8 | 104 | 86.5 (inactive) | 102 (inactive)
30 | COc1ccc2cc(CCC(C)=O)ccc2c1 [Nabumetone] | 107 | 97.4 | 93.8 (inactive) | 111 (inactive)
31 | O=C(CCl)c1c[nH]c2ccccc12 [2-chloro-1-(1H-indol-3-yl)ethanone] | 63.6 | 55 | 125 (active) | 150 (active)
32 | COc1cc2c(N3CCN(C(=O)Nc4ccc(OC(C)C)cc4)CC3)ncnc2cc1OCCCN1CCCCC1 [Tandutinib] | 101 | 100 | 97.9 (inactive) | 99.5 (inactive)
33 | Fc1ccc(-c2nc3n(c2-c2ccncc2)CCS3)cc1 | 95.4 | 108 | 92.3 (inactive) | 107 (inactive)
34 | Cl.Cl.N=C(N)c1ccc(N)cc1 [4-Aminobenzamidine dihydrochloride] | 99.9 | 102 | 92.2 (inactive) | 94.1 (inactive)
35 | CCOC(=O)C(C)(C)Oc1ccc(Cl)cc1 [Clofibrate] | 102 ± 2.9 | 99.8 ± 6.2 | 99.5 (inactive) | 94.7 (inactive)
36 | CNC1C(O)C(NC)C2OC3(O)C(=O)CC(C)OC3OC2C1O (stereo not drawn) [Spectinomycin] | 104 | 98 | 97 (inactive) | 87 (inactive)
37 | O=NN(CCCl)C(=O)NCCCl [Carmustine] | 99 | 93.9 | 95.4 (inactive) | 89.6 (inactive)
38 | C=CC(C)(C=Cc1ccc(O)cc1)CCC=C(C)C (stereo not drawn) [Bakuchiol] | 84.7 ± 3.6 | 91.2 ± 4.6 | 97.7 (inactive) | 96.8 (inactive)
39 | CC(C)C(NC(=O)OCc1ccccc1)C(=O)NC(C=O)Cc1ccccc1 (stereo not drawn) | 99.5 | 96.2 | 103 (inactive) | 102 (inactive)
40 | NC1CONC1=O [D-Cycloserine] | 98.8 | 96.8 | 97.5 (inactive) | 92.1 (inactive)
41 | CC1=NC(=NNc2ccc(C(=O)[O-])cc2)C(COP(=O)([O-])[O-])=C(C=O)C1=O.[Na+].[Na+].[Na+] | 101 | 103 | 93.5 (inactive) | 103 (inactive)
42 | CCC(=O)OC1(C(=O)SCF)C(C)CC2C3CC(F)C4=CC(=O)C=CC4(C)C3(F)C(O)CC21C (stereo not drawn) | 98.9 | 105 | 86.8 (inactive) | 116 (inactive)
43 | COC(=O)C1C(O)CCC2CN3CCc4c([nH]c5ccccc45)C3CC21.Cl (stereo not drawn) [Rauwolscine] | 103 | 99.5 | 95.5 (inactive) | 95.6 (inactive)
44 | COc1cc(C2Oc3cc(C4Oc5cc(O)cc(O)c5C(=O)C4O)ccc3OC2CO)ccc1O (stereo not drawn) [Silybine] | 100 | 103 | 95.9 (inactive) | 90.2 (inactive)
45 | OC1C=C2CCN3Cc4cc5c(cc4C(C1O)C23)OCO5 (stereo not drawn) [Lycorine] | 67.4 | 53.3 | 120 (inactive) | 180 (active)
46 | NCC(O)(CS(=O)(=O)O)c1ccc(Cl)cc1 (stereo not drawn) [2-Hydroxysaclofen] | 101 | 94.6 | 97.7 (inactive) | 93.4 (inactive)
47 | COC(=O)N=NC=C1C=[N+]([O-])c2ccccc2N1O [Carbadox] | 104 | 101 | 95.8 (inactive) | 92.8 (inactive)
48 | CC(C)=CCC(OC(=O)C=C(C)C)C1=CC(=O)c2c(O)ccc(O)c2C1=O (stereo not drawn) [Shikonin beta,beta-dimethylacrylate] | 25.4 | 83.5 | 109 (inactive) | 114 (inactive)
49 | O=S(=O)(c1cccc2cnccc12)N1CCCNCC1 | 107 | 102 | 88 (inactive) | 98.2 (inactive)
50 | COc1ccc2cc1Oc1ccc(cc1)CC1c3cc(c(OC)cc3CCN1C)Oc1c(OC)c(OC)cc3c1C(C2)N(C)CC3 (stereo not drawn) [Isotetrandrine] | 97.9 | 83.8 | 111 (inactive) | 103 (inactive)
51 | Cl.Cl.OCCN1CCN(CCCN2c3ccccc3Sc3ccc(C(F)(F)F)cc32)CC1 [Fluphenazine.2HCl] | 95.6 | 107 | 101 (inactive) | 116 (inactive)
52 | COC1=C2CC(C)=c3c(C(C)=O)c(OC)c(O)c4c3c2c2c(cc(OC)c3c(OC)cc(O)c4c32)C(=O)C1=O [Hypocrellin B] | 101 | 95 | 97.1 (inactive) | 93.7 (inactive)
